ERb coact inh – inhibitors of ERβ-SRC1 coactivator interaction, primary screen, biochemical, TR-FRET, ERβ LBD, SRC-1 peptide; 1.3% of 86,000 active; AID 633, 2007; Estrogen receptor beta (Homo sapiens), Q92731; TR-FRET ER-beta LBD / SRC1-Cy5 peptide binding; receptor agonist-loaded with 1 µM estradiol; inhibition, % at 25.6 µM;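 active = compounds whose percent inhibition of the receptor-coactivator binding signal exceeds about 50% in the single-dose screen, limit read from the data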;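 also: 0% = receptor plus peptide wells without compound and 100% = peptide-only wells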
ERa SRC1 pot – enhancers of ERα–SRC-1 coactivator binding, primary screen, biochemical, TR-FRET, ERα LBD, low estradiol | Estrogen receptor (Homo sapiens), P03372 | TR-FRET ERalpha-LBD/SRC-Cy5 coactivator binding, 2 h; 100 = basal binding, no effect | coactivator binding (% of control), % at 25.6 µM | 1.3% of 86,000 active | AID 639, 2007; in the data active = activity above about 200%;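 also: binding measured in presence of low estradiol as agonist stimulus; 0% = peptide alone without receptor and 100% = receptor with peptide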
FAK inh – FAK kinase inhibitors, primary screen, biochemical; biochemical FAK kinase activity assay; inhibition, %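 (tested at 7 µM)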; AID 727, 2007; 0.84% of 97,000 active; in the data active = inhibition above about 19%;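 also: 0% = DMSO and 100% = reference compound high control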
Target sequence (Q05397 whole entry, looked up): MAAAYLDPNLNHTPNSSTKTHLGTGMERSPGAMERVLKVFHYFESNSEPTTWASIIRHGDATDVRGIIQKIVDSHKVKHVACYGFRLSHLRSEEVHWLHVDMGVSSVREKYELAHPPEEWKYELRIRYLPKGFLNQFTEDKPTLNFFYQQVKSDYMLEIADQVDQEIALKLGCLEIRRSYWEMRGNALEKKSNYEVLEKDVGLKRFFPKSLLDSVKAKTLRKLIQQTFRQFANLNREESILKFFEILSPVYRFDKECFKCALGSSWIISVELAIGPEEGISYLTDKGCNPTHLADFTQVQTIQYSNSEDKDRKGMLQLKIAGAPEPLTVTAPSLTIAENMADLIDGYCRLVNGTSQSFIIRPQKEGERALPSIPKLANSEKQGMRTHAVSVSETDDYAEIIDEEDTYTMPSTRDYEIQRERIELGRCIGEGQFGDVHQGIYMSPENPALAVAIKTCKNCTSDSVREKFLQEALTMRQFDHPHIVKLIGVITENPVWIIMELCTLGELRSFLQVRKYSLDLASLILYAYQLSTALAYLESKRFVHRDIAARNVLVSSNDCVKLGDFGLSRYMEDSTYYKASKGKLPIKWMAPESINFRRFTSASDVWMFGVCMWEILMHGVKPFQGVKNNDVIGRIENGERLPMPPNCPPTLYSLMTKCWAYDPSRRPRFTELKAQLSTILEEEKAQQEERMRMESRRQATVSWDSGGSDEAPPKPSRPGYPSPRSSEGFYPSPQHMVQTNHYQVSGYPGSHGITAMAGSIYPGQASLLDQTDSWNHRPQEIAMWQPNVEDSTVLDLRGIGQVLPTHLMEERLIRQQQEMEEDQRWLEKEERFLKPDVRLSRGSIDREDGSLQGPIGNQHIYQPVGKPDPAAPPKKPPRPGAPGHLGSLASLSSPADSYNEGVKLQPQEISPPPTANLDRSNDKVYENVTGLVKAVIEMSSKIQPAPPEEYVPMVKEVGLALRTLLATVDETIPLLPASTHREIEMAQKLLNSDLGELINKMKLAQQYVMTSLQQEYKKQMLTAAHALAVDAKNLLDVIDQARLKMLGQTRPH
ERa coact inh – ERα–SRC-1 coactivator interaction inhibitors, primary screen, biochemical, TR-FRET, ERα LBD, estradiol-bound; TR-FRET ER-alpha LBD / SRC-1 peptide; inhibition, % at 25.6 µM; 1.7% of 86,000 active; in the data active = inhibition above about 50%;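 also: 0% = receptor plus peptide control and 100% = peptide only without receptor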
Active calls of the source: *; . = not tested or not shown; [ ] = remark or other dose. A selection: hits, their analogues and other compounds. The true share with any hit is near 3.2%.

SMILES	ERb coact inh	ERa SRC1 pot	FAK inh	ERa coact inh
Cc1ccc2oc(=O)c3cnn(CC(=O)N4CCCc5ccccc54)c3c2c1	-8	265*[fluorescence artefact?]	-6	-8
CCCCc1nc(SCC(=O)Nc2cc(C)on2)n[nH]1	98*[fluorescence artefact?]	110	-3	-6
COc1ccc(CN2CCn3ncc(C(=O)Nc4cc(C)cc(C)c4)c3C2=O)cc1	5	252*[fluorescence artefact?]	9	15
O=C(CCc1ccccc1)Nc1nnc(-c2cccs2)o1	70*	97	2	0
COc1cc(NC(=O)C2CCCN2C(=O)C2CCC(C)CC2)cc(OC)c1OC (configuration not stated)	.	.	1	.
CCCc1nn2c(=O)c(C(c3cccc(Cl)c3)c3c(O)nc4sc(CCC)nn4c3=O)c(O)nc2s1	.	.	6	.
Cc1cc2ccccc2n1CCNC(=O)c1ccc(S(=O)(=O)N2CCOCC2)cc1	31	98	.	70*[fluorescence artefact?]
COc1ccccc1NCCC(=O)OCC(=O)NCc1ccco1	61*[fluorescence artefact?]	30	18	77*[fluorescence artefact?]
COc1ccccc1NCc1nnc(SCC(=O)N/N=C/c2ccco2)n1-c1ccc(Cl)cc1Cl	.	.	2	.
CCCc1cc2c(=O)c(-c3ccc4c(c3)OCCO4)coc2cc1OC(=O)c1ccco1	21	122	0	51*
CC1=NOC(=O)/C1=C\c1ccc(-c2ccc(Cl)cc2Cl)o1	.	.	15	.
COc1cccc(/C=N/n2c(SC)nnc2-c2ccccc2)c1O	68*[fluorescence artefact?]	89	-10	16
Cc1nc2cc(-c3cccc(Cl)c3)nn2c(N2CCN(C(=O)c3ccco3)CC2)c1C	6	107	.	12
CCOC(=O)c1c(C)[nH]c(C)c1C(=O)COC(=O)CCOc1ccccc1OC	58*	80	0	21
CSc1nnc2c(n1)OC=Nc1ccccc1-2	-13	105	2	-33
NS(=O)(=O)c1ccc(CCNC(=O)C2Cc3ccccc3CN2C(=O)c2ccco2)cc1 (configuration not stated)	.	.	0	.
CCOc1ccc(C(=O)Nc2ccc(NC(=O)c3ccco3)c(Cl)c2)cc1Cl	48	715*[fluorescence artefact?]	11	12
CCOC(=O)/C(C#N)=C1/SC(CC)C(=O)N1c1ccc(Br)cc1 (configuration not stated)	-2	98	2	-4
CCN(CC)S(=O)(=O)c1csc(C(=O)NCc2ccccc2)c1	35	91	-1	20
O=C1c2ccccc2S(=O)(=O)N1CCOc1ccccc1	13	107	-2	-6
Cc1ccccc1N1CCN(C(=O)c2ccc(Oc3ccc(C(F)(F)F)cn3)cc2)CC1	.	.	8	.
CSc1nsc(SCC(=O)Nc2c(C)n(C)n(-c3ccccc3)c2=O)n1	4	104	-1	-8
CCOC(=O)c1ccc(NC(=O)CCOc2ccccc2)cc1	-3	659*[fluorescence artefact?]	-1	-1
CCSc1nc2c(cnn2-c2ccc(C)cc2)c(=O)[nH]1	23	628*	.	-19
COc1ccc(OC)c(NC(=O)C2CCCN2C(=O)C2CCC(C)CC2)c1 (configuration not stated)	10	97	-1	91*[fluorescence artefact?]
SMILES	ERb coact inh	ERa SRC1 pot	FAK inh	ERa coact inh
CCCCC(=O)Nc1ccc(C(=O)Nc2nc(CC(=O)OCC)cs2)cc1	-1	101	0	1
CCOc1ccc(OCC)c(NC(=O)c2[nH]c(C)c(C(C)=O)c2C)c1	38	249*[fluorescence artefact?]	-13	54*[fluorescence artefact?]
Cc1ccc(S(=O)(=O)NCCSc2nnnn2C)cc1	75*[fluorescence artefact?]	112	-6	-1
O=C(NCc1ccco1)C1CCCN(S(=O)(=O)c2ccc(Cl)cc2)C1 (configuration not stated)	.	.	-2	.
CC(C)Oc1nc(-c2ccccc2O)nc2ccccc12	9	222*[fluorescence artefact?]	7	9
O=c1/c(=C/c2ccccn2)sc2nc3ccccc3n12	47	68	17	90*[fluorescence artefact?]
O=S(=O)(/N=C(/Sc1ccccc1)c1ccccc1)c1ccccc1	54*[fluorescence artefact?]	64	1	77*
Cc1ccc(S(=O)(=O)c2cc3c(=O)n4ccccc4nc3n(Cc3ccco3)c2=N)cc1	63*[fluorescence artefact?]	83	1	47
O=C(NCCn1ccc2ccccc21)c1ccc2c(c1)OCO2	-4	116	.	-9
CC(C)NC(=O)COC(=O)c1ccccc1Oc1ccccc1	.	.	-1	.
CCOc1cc(C(=O)OCC(=O)Nc2cc(C)on2)cc(OCC)c1OCC	-10	105	0	-2
Cc1ccc(S(=O)(=O)NNC(=O)c2cc3cc4ccccc4nc3s2)cc1	.	.	8	.
CCSc1nnc(NC(=O)C2Cc3ccccc3CN2C(=O)c2ccco2)s1 (configuration not stated)	43	128	13	53*
CNC(=O)COC(=O)c1cc2c(C)nn(-c3ccc(F)cc3)c2s1	-6	105	2	-2
COc1cc(C2N(c3ccccn3)C(=O)C3CCCN32)cc(OC)c1OC (configuration not stated)	-5	113	2	-5
Cc1nc2sc(C(c3cccs3)N3CC(C)CC(C)C3)c(O)n2n1 (configuration not stated)	-2	91	0	4
O=C(O)CCC(=O)N1CCN(c2ccc(C(=O)c3ccc(F)cc3)cc2)CC1	-7	249*	0	13
O=C(CCCN1C(=O)c2ccccc2C1=O)Nc1c(C(=O)C2CC2)oc2ccccc12	-2	111	-3	2
Cc1cc(NC(=O)CSc2cn(CCNC(=O)c3ccc(Cl)cc3)c3ccccc23)no1	44	58	.	70*
N=c1c(C(=O)NCc2ccc3c(c2)OCO3)cc2c(=O)n3ccccc3nc2n1Cc1cccnc1	57*	4	.	92*[fluorescence artefact?]
Cc1ccc(OC(=O)c2cccc(C(=O)Oc3ccc(C)cc3)n2)cc1	-14	109	3	3
c1ccc(CNc2nc3ccccc3n3cnnc23)nc1	-10	114	2	-12
O=C(OCn1nnc2ccccc2c1=O)c1cn(-c2ccccc2)nc1-c1cccnc1	43	121	6	68*
CCc1ccc2nc(Nc3nc(COC)cc(=O)[nH]3)nc(C)c2c1	.	.	-4	.
COC(C(=O)Nc1cccc(F)c1)c1ccccc1 (configuration not stated)	-6	83	.	-1
Cn1c(=O)oc2ccc(C(=O)CSc3nnnn3-c3ccccc3)cc21	11	284*[fluorescence artefact?]	1	17
N/C(=N\c1nc2ccccc2o1)NC(=O)c1ccccc1F	-7	113	10	-8

High-throughput results (PubChem BioAssay)
